Experimental data published in paper PMC4336329 (PLoS ONE, 2015).
Among all 310,000 compounds or so, about 14,000 (4.5%) showed an effect of 50% or more. Effects have a minus sign here. Many of the other results were omitted from the sample, so strong results are more common in it than they were.
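Note: peak tail current of the secondary pulse compared with the same well before compound.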

These compounds were tested against human ether-à-go-go-related gene (hERG) potassium channel (human, UniProt Q12809) (assay: primary screen, population patch clamp on CHO cells stably expressing hERG; higher = less effect of the substance).
Chain of human ether-à-go-go-related gene (hERG) potassium channel (Q12809 whole entry, looked up): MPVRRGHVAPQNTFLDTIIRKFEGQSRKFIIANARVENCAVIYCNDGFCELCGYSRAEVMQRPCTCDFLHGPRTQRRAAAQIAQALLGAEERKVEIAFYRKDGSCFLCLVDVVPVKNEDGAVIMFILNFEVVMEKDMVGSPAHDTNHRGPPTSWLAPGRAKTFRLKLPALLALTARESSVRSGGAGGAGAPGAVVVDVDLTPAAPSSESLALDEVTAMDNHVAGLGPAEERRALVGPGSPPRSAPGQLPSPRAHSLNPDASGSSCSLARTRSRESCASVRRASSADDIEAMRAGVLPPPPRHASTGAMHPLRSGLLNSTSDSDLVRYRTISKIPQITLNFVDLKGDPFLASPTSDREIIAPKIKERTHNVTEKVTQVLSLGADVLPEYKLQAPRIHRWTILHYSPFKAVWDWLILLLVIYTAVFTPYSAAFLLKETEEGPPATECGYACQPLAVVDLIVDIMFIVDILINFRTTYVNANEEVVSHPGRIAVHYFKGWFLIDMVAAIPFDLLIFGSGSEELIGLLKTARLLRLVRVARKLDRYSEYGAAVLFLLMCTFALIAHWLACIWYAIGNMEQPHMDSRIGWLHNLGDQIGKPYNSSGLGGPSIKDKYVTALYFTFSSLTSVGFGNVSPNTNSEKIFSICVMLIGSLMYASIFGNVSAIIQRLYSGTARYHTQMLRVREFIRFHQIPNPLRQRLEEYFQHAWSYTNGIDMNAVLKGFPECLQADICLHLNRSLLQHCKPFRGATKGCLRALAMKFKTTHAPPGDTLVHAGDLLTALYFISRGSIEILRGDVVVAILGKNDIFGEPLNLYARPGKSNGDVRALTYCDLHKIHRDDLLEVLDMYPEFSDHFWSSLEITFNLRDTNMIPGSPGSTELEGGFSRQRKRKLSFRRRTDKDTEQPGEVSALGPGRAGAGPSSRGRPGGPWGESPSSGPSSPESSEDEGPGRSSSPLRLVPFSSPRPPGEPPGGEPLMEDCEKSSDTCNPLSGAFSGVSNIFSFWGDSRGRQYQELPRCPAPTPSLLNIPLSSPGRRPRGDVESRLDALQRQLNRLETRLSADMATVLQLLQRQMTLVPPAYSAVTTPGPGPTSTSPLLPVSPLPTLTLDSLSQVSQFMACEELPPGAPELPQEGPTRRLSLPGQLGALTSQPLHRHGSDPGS
With `C=CCn1c(SCC(=O)c2cccs2)nc2sc(C)cc2c1=O` the “hERG current change (%, negative = inhibition) at 10uM” value was 1.56%.
For `C=CCNC(=O)/C(C#N)=C/c1c(C)nn(-c2ccccc2)c1Cl`, the “hERG current change (%, negative = inhibition) at 10uM” value was -20%.
For `CN(C)CCCNCCCNC(=O)/C=N/O`, the “hERG current change (%, negative = inhibition) at 10uM” value was 10.2%.
For `CC(=O)C1=C(O)C(=O)N(c2ccc(Br)cc2)C1c1cccc([N+](=O)[O-])c1` (stereo not drawn), the “hERG current change (%, negative = inhibition) at 10uM” value was 24.5%.
With `CCN(C(=O)COc1ccccc1)c1nnc(-c2cccnc2)s1` the “hERG current change (%, negative = inhibition) at 10uM” value was 8.69%.
For `OCC1(Cc2ccc(F)cc2)CCCN(Cc2ccc(F)cc2Cl)C1` (stereo not drawn), the “hERG current change (%, negative = inhibition) at 10uM” value was -2.59%.
`Cc1ccc(OCC(=O)NCCN2CCCC2)cc1.Cl` was tested, and the “hERG current change (%, negative = inhibition) at 10uM” value was 2.48%.
With `CN(C)S(=O)(=O)c1cccc(C(=O)NCC(=O)NC2CCN(Cc3ccccc3)CC2)c1` the “hERG current change (%, negative = inhibition) at 10uM” value was 3.32%.
In the case of `Nc1c([N+](=O)[O-])c(=O)oc2ccccc12`, the “hERG current change (%, negative = inhibition) at 10uM” value was 19.1%.
In the case of `Cc1ccc(S(=O)(=O)N2CCN(c3nc(CN4CCCC4)nc4sc(C)c(C)c34)CC2)cc1`, the “hERG current change (%, negative = inhibition) at 10uM” value was -77.7%.
In the case of `COc1cccc(CN(C)C(=O)CNC(=O)c2ccc3c(c2)OCO3)c1OC`, the “hERG current change (%, negative = inhibition) at 10uM” value was 15.3%.
With `NC(=O)Cc1nc2scc(-c3ccccc3)c2c(=O)[nH]1` the “hERG current change (%, negative = inhibition) at 10uM” value was 37.9%.
With `CCN(CC(=O)Nc1c(F)cccc1F)C(=O)CSc1ccccc1` the “hERG current change (%, negative = inhibition) at 10uM” value was 8.37%.
With `COc1ccc(CN(C)C(=O)c2ccccc2Sc2ccccc2C#N)c(OC)c1` the “hERG current change (%, negative = inhibition) at 10uM” value was 0.887%.
`COc1cccc(C(=O)N2CCN(Cc3ccc(OC)cc3OC)CC2)c1.O=C(O)C(=O)O` was tested, and the “hERG current change (%, negative = inhibition) at 10uM” value was -38.9%.
With `Nc1nc2n(n1)C(=O)CC(c1ccccc1[N+](=O)[O-])N2` (stereo not drawn) the “hERG current change (%, negative = inhibition) at 10uM” value was 41.7%.
With `COc1ccc(OCCSc2ncc(CO)n2C)cc1` the “hERG current change (%, negative = inhibition) at 10uM” value was 12.4%.
For `CC(C)Cn1c(/C=C/c2ccccc2)nc2ccccc21`, the “hERG current change (%, negative = inhibition) at 10uM” value was -42.2%.
`CCc1ccc(OCC(=O)O/N=C(\N)c2ccncc2)c(Br)c1` was tested, and the “hERG current change (%, negative = inhibition) at 10uM” value was 10.2%.
With `O=c1oc2ccccc2n1CCn1c2ccccc2c2nc3ccccc3nc21` the “hERG current change (%, negative = inhibition) at 10uM” value was 10.7%.
For `CCc1cccc(NS(=O)(=O)c2c(C)[nH]c(=O)[nH]c2=O)c1`, the “hERG current change (%, negative = inhibition) at 10uM” value was 20.8%.
For `COc1ccc(CN2C=C3C(=O)C(C)(OC(=O)C4CCCC4)C(=O)C=C3C=C2c2ccsc2)cc1` (stereo not drawn), the “hERG current change (%, negative = inhibition) at 10uM” value was -64.4%.
`COCc1ccc(CN2CCCC(CO)(Cc3cccc(Cl)c3)C2)o1` (stereo not drawn) was tested, and the “hERG current change (%, negative = inhibition) at 10uM” value was -46.1%.
For `Clc1ccc(OCCCCCN2CCCC2)c(Br)c1`, the “hERG current change (%, negative = inhibition) at 10uM” value was -62.3%.
